Sampled rows, rich in hits. Any-hit rate of the full collection: about 27%.
CYP2C9 inh = human CYP2C9 inhibition; inhibition, % at 5 µM; AID 777; CYP2C9 Supersomes, luciferin-H conversion, luminescence; hit rate 20% among 96,000; P11712;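 active = blocking of liver enzyme CYP2C9 beyond about 50% at 5 µM, limit read from the data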
Cav32 inh = inhibitors of human Cav3.2 T-type calcium channel. AID 449739. hit rate 4% among 100,000. O95180. B-score at 10 µM. Cav3.2-expressing cells, Fluo-4 calcium fluorescence FDSS; active compounds read low;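 active = single-dose well whose peak fluorescence ratio is a statistical outlier from its plate by either plate-standardised score or position-corrected B-score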
Target sequence (O95180 whole entry, looked up): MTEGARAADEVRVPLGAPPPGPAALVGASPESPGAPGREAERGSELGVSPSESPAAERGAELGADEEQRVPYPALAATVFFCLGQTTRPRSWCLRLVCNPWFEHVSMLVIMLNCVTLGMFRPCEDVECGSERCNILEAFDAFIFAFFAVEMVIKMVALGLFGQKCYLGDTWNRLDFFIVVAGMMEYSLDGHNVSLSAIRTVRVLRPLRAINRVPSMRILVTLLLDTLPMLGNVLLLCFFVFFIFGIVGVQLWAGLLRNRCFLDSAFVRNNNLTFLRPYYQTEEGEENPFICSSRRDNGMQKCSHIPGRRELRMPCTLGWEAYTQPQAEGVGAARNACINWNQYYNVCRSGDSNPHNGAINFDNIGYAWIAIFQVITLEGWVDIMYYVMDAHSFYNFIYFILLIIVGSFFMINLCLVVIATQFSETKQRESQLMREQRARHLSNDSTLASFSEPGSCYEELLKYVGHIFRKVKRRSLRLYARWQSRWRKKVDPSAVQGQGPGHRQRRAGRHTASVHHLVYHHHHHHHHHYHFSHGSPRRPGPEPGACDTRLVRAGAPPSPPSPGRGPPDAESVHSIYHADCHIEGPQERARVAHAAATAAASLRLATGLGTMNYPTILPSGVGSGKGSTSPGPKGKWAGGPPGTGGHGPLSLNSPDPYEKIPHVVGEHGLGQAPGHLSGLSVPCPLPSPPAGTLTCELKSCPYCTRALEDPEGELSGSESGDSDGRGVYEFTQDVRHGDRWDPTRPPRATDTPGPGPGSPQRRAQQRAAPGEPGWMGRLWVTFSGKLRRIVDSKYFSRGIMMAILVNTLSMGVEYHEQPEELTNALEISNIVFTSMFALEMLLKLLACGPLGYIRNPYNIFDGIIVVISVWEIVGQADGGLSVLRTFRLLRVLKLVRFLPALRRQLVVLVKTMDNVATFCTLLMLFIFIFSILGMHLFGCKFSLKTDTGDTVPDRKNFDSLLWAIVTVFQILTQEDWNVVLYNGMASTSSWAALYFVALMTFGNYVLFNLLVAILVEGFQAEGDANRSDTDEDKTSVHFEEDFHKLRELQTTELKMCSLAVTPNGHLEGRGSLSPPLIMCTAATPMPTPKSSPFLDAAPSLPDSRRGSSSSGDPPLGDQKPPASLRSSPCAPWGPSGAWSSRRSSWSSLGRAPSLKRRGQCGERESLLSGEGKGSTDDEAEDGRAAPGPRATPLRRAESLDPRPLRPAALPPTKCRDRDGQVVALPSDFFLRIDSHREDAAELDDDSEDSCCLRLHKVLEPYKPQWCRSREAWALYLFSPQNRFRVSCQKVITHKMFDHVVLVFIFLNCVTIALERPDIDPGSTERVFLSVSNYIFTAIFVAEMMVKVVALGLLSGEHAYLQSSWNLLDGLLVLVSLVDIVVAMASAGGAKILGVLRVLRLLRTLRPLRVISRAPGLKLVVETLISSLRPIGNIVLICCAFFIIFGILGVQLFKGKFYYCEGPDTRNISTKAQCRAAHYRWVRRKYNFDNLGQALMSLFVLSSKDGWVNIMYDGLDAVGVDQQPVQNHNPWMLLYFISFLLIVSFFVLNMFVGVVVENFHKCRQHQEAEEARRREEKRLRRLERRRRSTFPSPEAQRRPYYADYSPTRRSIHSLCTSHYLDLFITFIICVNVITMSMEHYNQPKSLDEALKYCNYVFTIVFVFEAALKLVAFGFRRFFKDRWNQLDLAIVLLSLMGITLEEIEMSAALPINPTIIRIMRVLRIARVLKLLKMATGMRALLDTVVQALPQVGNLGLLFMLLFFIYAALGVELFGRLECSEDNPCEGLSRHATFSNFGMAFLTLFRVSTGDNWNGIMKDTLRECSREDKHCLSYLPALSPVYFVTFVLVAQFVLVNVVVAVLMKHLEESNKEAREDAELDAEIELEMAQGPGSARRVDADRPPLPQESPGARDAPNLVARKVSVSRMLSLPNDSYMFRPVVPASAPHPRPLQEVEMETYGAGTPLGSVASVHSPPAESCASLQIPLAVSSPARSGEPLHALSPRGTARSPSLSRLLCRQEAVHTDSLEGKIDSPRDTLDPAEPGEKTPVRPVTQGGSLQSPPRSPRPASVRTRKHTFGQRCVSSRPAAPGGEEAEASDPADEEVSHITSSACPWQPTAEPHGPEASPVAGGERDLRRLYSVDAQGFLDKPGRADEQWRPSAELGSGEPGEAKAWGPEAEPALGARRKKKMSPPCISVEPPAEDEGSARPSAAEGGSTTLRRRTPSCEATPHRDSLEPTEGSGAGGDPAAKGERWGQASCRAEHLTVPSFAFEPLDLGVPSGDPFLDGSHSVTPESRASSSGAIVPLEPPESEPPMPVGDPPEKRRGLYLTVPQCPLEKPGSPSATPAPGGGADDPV
PTK2B oligo ant = blocks oligomerization of human Pyk2 in cells | Q293 cells, Pyk2 FERM NanoBiT luminescence; active compounds read low | AID 1347419 | Q14289 | z-score (the deposit names both 25 µM and 10 µM) | hit rate 0.83% among 99,000;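 active = Z-score of -3 or lower, scaled per plate to the spread of control and sample wells; inactive = z-score above -3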;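 also: negative z-score means lost luminescence so less FERM oligomerization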
CYP2C19 act = increases human CYP2C19 enzyme activity; P33261; activation factor at 5 µM; 96,000 tested, under 10 active; recombinant CYP2C19, luciferin-H EGE luminescence; active compounds read high; 0 = fully inhibited enzyme, 1 = untreated enzyme;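 active = activation factor of at least 2 at 5 µM in the primary screen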
CYP2C9 activ = activators of human CYP2C9 | P11712 | recombinant CYP2C9, luciferin-H conversion, luminescence; active compounds read high; factor 1 = untreated enzyme, 0 = blocked | activation factor at 5 µM | hit rate 1.4% among 96,000 | AID 1024;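 active = activation factor of 2 or more for CYP2C9 at a 5 µM dose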
CYP2C19 inhib = human CYP2C19 inhibition | AID 778 | inhibition, % at 5 µM | CYP2C19 Supersomes, luciferin-H EGE luminescence, 30 min | hit rate 21% among 96,000 | P33261;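 active = CYP2C19 inhibition above a set limit at 5 µM in the primary screen, cut at about 50% in these data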
Each line names hits and unclear results; the compound was inactive in the other large screens.

CC(=O)C(C)Oc1ccc2c3c(c(=O)oc2c1C)CCCC3 (stereo not drawn)	CYP2C19 inhib 58 (no result: Cav32 inh)
O=c1c2ccccc2nc(-c2ccc(Br)cc2)n1Cc1ccccc1	CYP2C9 inh 82.7
CCOCCCNC(=O)CCCOc1ccccc1	none
COc1ccc(Oc2c(-c3ccc(O)cc3O)n[nH]c2C)cc1	CYP2C9 inh 100, Cav32 inh -8.8, CYP2C19 inhib 100
N#CC1=C(N)NC(SCc2ccc(F)cc2)=C(C#N)C12CCCCC2	CYP2C9 inh 100, CYP2C19 inhib 100 (no result: Cav32 inh)
COc1ccc(-c2cc(-c3cccs3)c(C#N)c(SCC(=O)NCc3ccccc3)n2)cc1	CYP2C9 inh 53
COc1ccc(S(=O)(=O)n2cnc3cc(C)c(C)cc32)cc1	CYP2C9 inh 87, CYP2C19 inhib 96
CC(C)C(=O)NS(=O)(=O)c1ccc(N)cc1	none
COc1ccc(CNc2nc(SCc3cc(=O)n4cc(Cl)ccc4n3)nc3ccccc23)cc1	none (no result: CYP2C9 inh, Cav32 inh, CYP2C19 act, CYP2C9 activ, CYP2C19 inhib)
CCCCn1nc(CC(=O)O)c2ccccc2c1=O	CYP2C19 inhib 69
Nc1ccc(S(=O)(=O)c2ccc(Cl)cc2)cc1	CYP2C9 activ 3.7, CYP2C19 inhib 86.3
CC(=O)c1cccc(NC(=O)C2CCN(S(=O)(=O)c3ccccc3)CC2)c1	CYP2C19 inhib 68
CCC(c1nnnn1C(C)(C)C)N1CCN(C2CCCC2)CC1 (stereo not drawn)	none
COc1ccc(C(=O)/C=C\N2CCOCC2)cc1	none
COc1cc2c(C#N)c(N3CCc4ccccc4C3)nc(N)c2c(N)n1	CYP2C9 inh 85.0, CYP2C19 inhib 80.7
CCCc1nnc(SCC(=O)N2CCOCC2)n1C	none (no result: CYP2C9 inh, CYP2C19 act, CYP2C9 activ, CYP2C19 inhib)
Cc1ccccc1-c1nnc(SCC(=O)Nc2cccc(C)c2C)o1	none
O=C(NCC1COc2ccccc2O1)C1CCN(S(=O)(=O)c2cccc3nsnc23)CC1 (stereo not drawn)	CYP2C19 inhib 58.9
COc1ccc(-c2nc(N)n[nH]2)cc1OC	none
CN(C)c1cccc(C(=O)OCC(=O)NCC2CCCO2)c1 (stereo not drawn)	CYP2C9 activ 2.6, CYP2C19 inhib 66.6 (no result: Cav32 inh)
CCOC(=O)C1CCCCN1C(=O)CCc1c(C)nc2cc(-c3ccccc3)nn2c1C (stereo not drawn)	CYP2C9 inh 60, CYP2C19 inhib 68 (no result: Cav32 inh, PTK2B oligo ant)
COc1nnc(-c2ccc(N3CCCCC3)c(NC(C)=O)c2)c2ccccc12	CYP2C9 inh 66, CYP2C19 inhib 54
O=C(c1ccccc1)N1CCCCC(Sc2nnc3ccccn23)C1=O (stereo not drawn)	none
COC(=O)c1ccc(OC(=O)c2ccc(OC)c(OC)c2)c(OC)c1	none
O=C(c1ccc2c(c1)OCO2)N1CCCc2ccccc21	CYP2C19 inhib 83
CN1C(=O)CC(C(=O)O)SC1=Nc1cccc(C(F)(F)F)c1 (stereo not drawn)	none (no result: CYP2C9 inh, CYP2C19 act, CYP2C9 activ, CYP2C19 inhib)
CCc1ccc(OCCNC(=O)c2ccccc2SCc2ccccc2)cc1	Cav32 inh -6.8
COC(=O)C[C@H]1c2cc(C(F)(F)F)ccc2S(=O)(=O)N1Cc1ccc(OC)cc1	none (no result: CYP2C9 inh, PTK2B oligo ant, CYP2C19 act, CYP2C9 activ, CYP2C19 inhib)
CCOc1ccc(S(=O)(=O)N2c3ccccc3CC2C)cc1 (stereo not drawn)	CYP2C9 inh 93.9, Cav32 inh -3.57, CYP2C19 inhib 52.3
O=C(CN(Cc1ccc(F)cc1)C(=O)C1CSC(=O)C1)NC1CCCCC1 (stereo not drawn)	none
CCn1c(N2CCN(S(=O)(=O)c3ccccc3C(F)(F)F)CC2)nc2ccccc21	CYP2C19 inhib 68.9
O=C(O)CCNS(=O)(=O)c1ccc2ccccc2c1	none (no result: Cav32 inh)
CCn1c(COc2ccccc2C)nnc1SCC(=O)N1CCCCC1	none
O=C(C1CCN(S(=O)(=O)c2ccc(Br)s2)CC1)N1CCc2ccccc21	none
COc1ccc(OCc2nn3c(-c4ccco4)nnc3s2)cc1	CYP2C9 inh 59, CYP2C19 inhib 57

Screens: PubChem BioAssay, several laboratories
